We go through 40 sequences from the OligoGym collection.
Further: reference of the scale not given here.

The first test concerns the target CDH19. Nature of the test: pooled miR-30 sensor sort-seq; sequence = guide strand. The conditions noted are these: shRNA.
On to TTGATATTGAACACTTTGCTCC, for which the sensor-assay potency score (higher = more potent) is -0.145.

TTTTCCAGAATGAATTTCCTGA: the sensor-assay potency score (higher = more potent) was -0.246.

For TTAATTAATACACTTGTTGTTC, the sensor-assay potency score (higher = more potent) is -0.144.

In a further test the target is CDH20. The description is as above. The conditions noted are these: shRNA.
With TAGTATATTTCATCTCTGCATT, the sensor-assay potency score (higher = more potent) was -0.967.

Regarding TAGTATTCTTTGGCTTCTCTGT, the sensor-assay potency score (higher = more potent) is -0.859.

As to TTCATCTCTGCATTGATGCCTT, the sensor-assay potency score (higher = more potent) was -0.00989.

TTGAGTTGTTGGTCACATCTGG yielded a sensor-assay potency score (higher = more potent) of 0.759.

Regarding TGATGATGAACTCTGACTCGGG, the sensor-assay potency score (higher = more potent) is -0.216.

On to TATCATTGACATCTGAGAGGGT, for which the sensor-assay potency score (higher = more potent) was 0.944.

With TTTCTTGCTTTCAAAACTCAGG, the sensor-assay potency score (higher = more potent) was -0.799.

In the case of TTGATTGTGACAGGAACACTTC, the sensor-assay potency score (higher = more potent) is -0.452.

Take TGTAGTAGAAATGCTGACCATT: the sensor-assay potency score (higher = more potent) was -0.339.

Take TATCTGAATGAAGCTTGCCGAC: the sensor-assay potency score (higher = more potent) is -1.28.

Take TTCTTTGGCTTCTCTGTCCATG: the sensor-assay potency score (higher = more potent) was -0.339.

Turning to TTGGATAATCACTTCGTAGTAT, the sensor-assay potency score (higher = more potent) was found to be 0.305.

The target in the next test is CDH24. The test is described as above. The note with it: shRNA.
In the case of TGCAAGTCTGTGCTGATGCTGA, the sensor-assay potency score (higher = more potent) was -0.691.

In the case of TGGATTGTCGTTGATGTCTTGC, the sensor-assay potency score (higher = more potent) is -0.503.

TCATCAATCACAAATACGGTGC: the sensor-assay potency score (higher = more potent) is -0.0927.

Consider TAGGCTGGGTCAATGAGCGTGT, for which the sensor-assay potency score (higher = more potent) was -0.193.

For the sequence ATCCAGAACAGTGTACACCAGC, the sensor-assay potency score (higher = more potent) is -0.986.

Take TTCTATGGGAACCAAGTAGGGG: the sensor-assay potency score (higher = more potent) was -0.879.

With TAGAGAAGCAACGCTCCGGATC, the sensor-assay potency score (higher = more potent) was -0.845.

Take TTCATCTCTGTCCAGGGCCCGG: the sensor-assay potency score (higher = more potent) was -1.68.

As to TCGTTGACATCGCTGAGCGTGA, the sensor-assay potency score (higher = more potent) is -0.691.

Consider TTGTCCTGGACAGTAAAGTTGG, for which the sensor-assay potency score (higher = more potent) was -0.744.

Regarding TTCGAGTCCGCAGCAGAGCAGG, the sensor-assay potency score (higher = more potent) is -1.36.

Regarding TTCCTCAATGACAAAGAACTGG, the sensor-assay potency score (higher = more potent) was -0.774.

For the next test, the target named is CDH2. Described as above. The conditions noted are these: shRNA.
With TTTATCTTTAAATTAAGCTGAG, the sensor-assay potency score (higher = more potent) was -0.626.

In the case of TTGTACTTGTCCAAAAACCAAG, the sensor-assay potency score (higher = more potent) was -1.35.

Turning to TATCTCTTACATCATCTTCTGG, the sensor-assay potency score (higher = more potent) is -0.0628.

TTTGTTTCAAAGTCGATTGGTT: the sensor-assay potency score (higher = more potent) was determined as 0.586.

As to TTAACGTATACTGTTGCACTTT, the sensor-assay potency score (higher = more potent) was -0.309.

On to TAGTCAAACACTAACAGGGAGT, for which the sensor-assay potency score (higher = more potent) is -0.885.

TTCAACTTCTGCTGACTCCTTC came in with a sensor-assay potency score (higher = more potent) of 0.711.

Turning to TTATCTTTAAATTAAGCTGAGC, the sensor-assay potency score (higher = more potent) was -0.63.

For the sequence TTGATGACAATGTCAATGGGGT, the sensor-assay potency score (higher = more potent) was 0.314.

In the case of TTTCTCTTAATAGTCACTGGAG, the sensor-assay potency score (higher = more potent) was -0.274.

On to TTGATTGTAAACATGTTGGGTG, for which the sensor-assay potency score (higher = more potent) is 0.885.

Regarding TTTCTCGATCAAGTCCAGCTGC, the sensor-assay potency score (higher = more potent) is -0.018.

In the case of TTGACCACGGTGACTAACCCGT, the sensor-assay potency score (higher = more potent) is -0.441.
